Laboratory results taken from PubChem BioAssay (Tox21).
Results filed as inconclusive are left out. Active and inactive are the calls of the source. Unless noted, the call rests on the fitted dose curve.

Tests used:
[1] = Nuclear factor erythroid 2-related factor 2/antioxidant responsive element (Nrf2/ARE) small molecule agonists: qHTS cell viability counter screen in human keratinocytes (AID 1919968; active means well fitted curve in the direction sought with a large enough effect in the repeat runs; an effect the other way counts as inactive or inconclusive; further: nearly all actives have a fitted effect of over 55% in size)
Summary of the method: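 In human HaCaT keratinocytes stably expressing an ARE-driven luciferase, compound exposure lasted 23 h at 37 C under 5% CO2. Viable cells are quantified with a protease-based fluorogenic reagent (CellTiter-Fluor) read 1 h after addition.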

[2] = Nuclear factor erythroid 2-related factor 2/antioxidant responsive element (Nrf2/ARE) small molecule agonists: luciferase reporter gene qHTS assay in human keratinocytes (AID 1919969); further: nearly all actives have a fitted effect of over 35% in size
[3] = target: Gonadotropin-releasing hormone receptor (Homo sapiens) (UniProt P30968); assay: Human gonadotropin-releasing hormone receptor (GnRHR) small molecule agonists, calcium flux assay in GnRHR-HEK293 cells (AID 1920063); further: nearly all actives have a fitted effect of over 35% in size
Summary of the method: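 Intracellular calcium rise is the read-out: engineered human GnRHR HEK293 cells, dye-loaded, are exposed to DMSO-dissolved compounds and fluorescence at Ex/Em 480/540 is tracked for 3 min.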

[4] = target: KiSS-1 receptor (Homo sapiens) (UniProt Q969F8); assay: Human kisspeptin (KISS1R) small molecule agonists, calcium flux assay in KISS1R-HEK293 cells (AID 1920064; active means well fitted curve in the direction sought with a large enough effect in the repeat runs; an effect the other way counts as inactive or inconclusive)
Summary of the method: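 Concentration-response testing used 15 concentrations in triplicate on human KISS1R-expressing HEK293 cells. Calcium-dependent fluorescence (Ex/Em 480/540) was followed kinetically for 3 min after compound transfer.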

[5] = G protein-coupled receptor (GPCR) small molecule agonists, calcium flux assay: HEK293 wild type cell line counter screen (AID 1920065)
Summary of the method: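 Fluorescence intensity signals activation. After overnight (18 h) culture and a 1 h calcium dye load at 37 C, compounds are added by pin tool and the plate read at 480/540 nm for 3 min in 1 s steps.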

[6] = p53 small molecule agonists, cell-based qHTS assay with human liver microsomes (AID 1963577);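 further: p53 response element beta-lactamase reporter cells with liver microsomes plus NADPH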
Summary of the method: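 HLM-supplemented p53RE-bla reporter assay: 16 h compound exposure at 37 C, microsomes and NADPH each 0.5 mg/mL final, read by fluorescence intensity.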

[7] = p53 small molecule agonists, cell-based qHTS assay with rat liver microsomes (AID 1963578)
Summary of the method: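 Quantitative HTS of the Tox21 10K library: p53RE-bla cells, rat liver microsomes plus NADPH at 0.5 mg/mL final each, 16 h at 37 C, beta-lactamase fluorescence detection.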

[8] = p53 small molecule agonists, cell-based qHTS assay with human liver microsomes: qHTS cell viability counter screen (AID 1963579); further: nearly all actives have a fitted effect of over 45% in size
Summary of the method: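 Viability of p53RE-bla cells is measured as CellTiter-Glo luminescence following a 16 h, 37 C incubation with compound, liver microsomes from human donors and NADPH.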

[9] = p53 small molecule agonists, cell-based qHTS assay: qHTS cell viability counter screen (AID 1963581); further: nearly all actives have a fitted effect of over 45% in size
Summary of the method: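 Luminescence from CellTiter-Glo, reflecting ATP content, serves as the cytotoxicity measure; it is taken after the 2 h reporter substrate step in HCT-116 p53RE-bla cells dosed for 16 h at 37 C.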

[10] = p53 small molecule agonists, cell-based qHTS assay (AID 1963582; active means well fitted activation curve with a large enough effect in the signal ratio in the repeat runs, not every such curve was filed as active; the % refers to the signal ratio)
Summary of the method: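 After plating, p53RE-bla cells sat 5 h in the incubator; compounds or DMSO vehicle were pinned in; a 16 h incubation at 37 C followed; FRET substrate was added and, 2 h later at RT, fluorescence was measured.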

[11] = target: 5-hydroxytryptamine receptor 2A (Homo sapiens) (UniProt P28223); assay: 5-hydroxytryptamine receptor 2A (HTR2A) small molecule antagonists, cell-based qHTS assay (AID 1963586); further: nearly all actives have a fitted effect of over 45% in size
Summary of the method: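 CHO cells stably expressing human HTR2A were plated for 18 h at 37 C, then loaded with calcium dye for 1 h. Compounds were preincubated 5 min at room temperature before DOI (4 nM solution) was added. Kinetic fluorescence was read for 3 min.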

[12] = target: 5-hydroxytryptamine receptor 2A (Homo sapiens) (UniProt P28223); assay: 5-hydroxytryptamine receptor 2A (HTR2A) small molecule agonists, cell-based qHTS assay (AID 1963587); further: nearly all actives have a fitted effect of over 30% in size
Summary of the method: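 CHO cells stably expressing human HTR2A, plated 18 h, loaded with calcium dye 1 h at 37 C. Agonist mode: compounds added and intracellular calcium fluorescence recorded kinetically for 2 min at 1 sec intervals.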

[13] = target: Muscarinic acetylcholine receptor M1 (Homo sapiens) (UniProt P11229); assay: Cholinergic receptor muscarinic 1 (CHRM1) small molecule antagonists, cell-based qHTS assay (AID 1963588); further: nearly all actives have a fitted effect of over 40% in size
Summary of the method: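 Compounds were tested at 15 concentrations in three independent runs. Dye-loaded CHRM1-CHO cells were exposed 5 min at room temperature before stimulation by acetylcholine added at 50nM. Intracellular calcium was read kinetically on FDSS for 3 min.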

[14] = target: Muscarinic acetylcholine receptor M1 (Homo sapiens) (UniProt P11229); assay: Cholinergic receptor muscarinic 1 (CHRM1) small molecule agonists, cell-based qHTS assay (AID 1963589); further: nearly all actives have a fitted effect of over 35% in size
Summary of the method: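 Fluorescent calcium dye reports M1 activation in stably transfected CHO cells. Compounds, 15 concentrations, added after 1 h dye loading at 37 C; kinetic reading at 1 sec intervals.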

[15] = cAMP Responsive Elements (CRE) small molecule agonists, cell-based qHTS assay (AID 1963590)
Summary of the method: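 Compound exposure lasted 3 h at 37 C/5% CO2 in CRE-bla HEK 293T cells grown in assay medium with 10% dialyzed FBS and 25 mM HEPES. Reporter signal came from LiveBLAzer B/G FRET substrate, 2 h, room temperature.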

[16] = cAMP Responsive Elements (CRE) small molecule antagonists, cell-based qHTS assay (AID 1963591; active means well fitted inhibition curve with a large enough effect in the signal ratio in the repeat runs, not every such curve was filed as active; the % refers to the signal ratio)
Summary of the method: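 Stimulation used NKH477 at a final 0.25 uM for 3 h in compound-treated CRE-bla HEK293T cells, seeded 18 h beforehand. Reporter activity was measured with LiveBLAzer B/G FRET substrate after 2 h at room temperature.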

[17] = target: Beta-2 adrenergic receptor (Homo sapiens) (UniProt P07550); assay: Adrenergic beta2 receptor (ADRB2) small molecule antagonists, cell-based qHTS assay (AID 1963592); further: series mostly up to about 92 µM; nearly all actives have a fitted effect of over 50% in size
Summary of the method: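 Assay format: CHO-ADRB2 cells, 18-20hr seeding at 37C/5% CO2, then compound plus 1nM isoproterenol agonist mix for 0.5hr RT. Homogeneous time-resolved fluorescence cAMP detection after 1hr, expressed as 665/615 nm ratio.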

[18] = target: D(2) dopamine receptor (Homo sapiens) (UniProt P14416); assay: Dopamine D2 receptor (DRD2) small molecule antagonists, cell-based qHTS assay (AID 1963595; active means well fitted inhibition curve with a large enough effect in the signal ratio in the repeat runs, with a control signal flat; the % refers to the signal ratio)
Summary of the method: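 HEK293 cells stably expressing DRD2, preincubated with 0.1 mM Ro20-1724 and compounds 10 min, were stimulated with 200 nM NKH477 plus 12 nM quinpirole for 30 min at room temperature; cAMP measured by HTRF (665/620 nm).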

[19] = target: D(2) dopamine receptor (Homo sapiens) (UniProt P14416); assay: Dopamine D2 receptor (DRD2) small molecule agonists, cell-based qHTS assay (AID 1963594); further: nearly all actives have a fitted effect of over 35% in size
Summary of the method: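 HEK293 cells stably expressing human DRD2, pre-treated with PDE inhibitor Ro20-1724 (0.1 mM final) and compound 10 min at room temperature, then stimulated with NKH477 (200nM […]) for 30 min. cAMP read by HTRF (665/620 nm).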
On the % scale 0 is the no-effect control and ±100 the full control effect.

Chain of KiSS-1 receptor (Homo sapiens) (Q969F8 whole entry, looked up): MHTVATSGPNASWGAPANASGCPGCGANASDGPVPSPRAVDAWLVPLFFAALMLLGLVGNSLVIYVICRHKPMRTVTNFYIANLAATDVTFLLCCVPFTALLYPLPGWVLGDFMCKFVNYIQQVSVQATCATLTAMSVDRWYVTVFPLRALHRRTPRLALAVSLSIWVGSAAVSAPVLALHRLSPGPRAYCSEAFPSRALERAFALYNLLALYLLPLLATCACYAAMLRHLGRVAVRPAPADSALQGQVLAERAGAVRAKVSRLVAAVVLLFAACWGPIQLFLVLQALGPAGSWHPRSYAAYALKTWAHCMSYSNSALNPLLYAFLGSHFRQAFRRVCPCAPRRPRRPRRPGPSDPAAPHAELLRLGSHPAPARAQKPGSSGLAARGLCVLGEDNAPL
Chain of Muscarinic acetylcholine receptor M1 (Homo sapiens) (P11229 whole entry, looked up): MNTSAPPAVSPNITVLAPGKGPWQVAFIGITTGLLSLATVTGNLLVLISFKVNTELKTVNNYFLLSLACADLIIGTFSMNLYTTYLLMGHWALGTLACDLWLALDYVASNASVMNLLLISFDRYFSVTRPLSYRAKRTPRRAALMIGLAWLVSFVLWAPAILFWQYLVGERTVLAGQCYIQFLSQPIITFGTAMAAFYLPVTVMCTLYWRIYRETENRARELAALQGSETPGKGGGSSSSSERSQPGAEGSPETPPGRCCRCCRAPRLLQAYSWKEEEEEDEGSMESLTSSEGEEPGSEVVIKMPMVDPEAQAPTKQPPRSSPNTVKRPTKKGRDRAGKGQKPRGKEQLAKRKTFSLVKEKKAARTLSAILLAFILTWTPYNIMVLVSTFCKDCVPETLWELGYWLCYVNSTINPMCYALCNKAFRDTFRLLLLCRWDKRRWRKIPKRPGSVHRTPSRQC
Chain of D(2) dopamine receptor (Homo sapiens) (P14416 whole entry, looked up): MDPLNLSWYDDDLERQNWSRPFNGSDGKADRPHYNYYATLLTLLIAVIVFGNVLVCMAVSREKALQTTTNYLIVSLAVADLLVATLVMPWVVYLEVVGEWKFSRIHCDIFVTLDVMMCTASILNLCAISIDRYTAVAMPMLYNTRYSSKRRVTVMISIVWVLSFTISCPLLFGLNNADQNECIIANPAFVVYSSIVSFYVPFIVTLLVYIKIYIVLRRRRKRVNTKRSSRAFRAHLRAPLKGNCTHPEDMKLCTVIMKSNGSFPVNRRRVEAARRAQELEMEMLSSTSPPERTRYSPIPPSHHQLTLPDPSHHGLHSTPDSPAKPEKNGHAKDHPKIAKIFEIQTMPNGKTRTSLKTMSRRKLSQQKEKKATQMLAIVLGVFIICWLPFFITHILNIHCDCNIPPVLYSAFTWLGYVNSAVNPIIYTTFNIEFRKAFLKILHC
Chain of 5-hydroxytryptamine receptor 2A (Homo sapiens) (P28223 whole entry, looked up): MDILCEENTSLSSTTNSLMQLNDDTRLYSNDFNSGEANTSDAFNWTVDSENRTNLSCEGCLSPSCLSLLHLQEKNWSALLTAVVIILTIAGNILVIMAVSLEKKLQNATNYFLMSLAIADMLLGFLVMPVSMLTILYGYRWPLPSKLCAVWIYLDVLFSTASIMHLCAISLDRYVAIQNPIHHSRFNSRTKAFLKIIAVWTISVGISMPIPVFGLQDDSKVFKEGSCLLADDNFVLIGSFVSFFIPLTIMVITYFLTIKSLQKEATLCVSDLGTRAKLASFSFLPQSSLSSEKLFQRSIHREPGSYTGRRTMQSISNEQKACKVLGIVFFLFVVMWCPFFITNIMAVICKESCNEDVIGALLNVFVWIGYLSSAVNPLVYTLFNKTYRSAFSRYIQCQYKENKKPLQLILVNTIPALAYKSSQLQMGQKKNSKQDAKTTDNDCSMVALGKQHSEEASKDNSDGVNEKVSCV
Chain of Beta-2 adrenergic receptor (Homo sapiens) (P07550 whole entry, looked up): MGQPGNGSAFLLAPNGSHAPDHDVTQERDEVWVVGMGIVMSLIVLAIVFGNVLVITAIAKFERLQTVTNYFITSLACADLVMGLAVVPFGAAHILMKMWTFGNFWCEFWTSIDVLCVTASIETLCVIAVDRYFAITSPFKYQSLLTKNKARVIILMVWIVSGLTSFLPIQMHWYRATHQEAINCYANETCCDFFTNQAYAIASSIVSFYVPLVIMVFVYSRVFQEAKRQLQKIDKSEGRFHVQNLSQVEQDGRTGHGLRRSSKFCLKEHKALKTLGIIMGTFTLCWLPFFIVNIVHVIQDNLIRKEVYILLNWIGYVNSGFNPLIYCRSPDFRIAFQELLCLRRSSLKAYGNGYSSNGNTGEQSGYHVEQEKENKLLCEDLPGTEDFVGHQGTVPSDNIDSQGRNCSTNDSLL
Chain of Gonadotropin-releasing hormone receptor (Homo sapiens) (P30968 whole entry, looked up): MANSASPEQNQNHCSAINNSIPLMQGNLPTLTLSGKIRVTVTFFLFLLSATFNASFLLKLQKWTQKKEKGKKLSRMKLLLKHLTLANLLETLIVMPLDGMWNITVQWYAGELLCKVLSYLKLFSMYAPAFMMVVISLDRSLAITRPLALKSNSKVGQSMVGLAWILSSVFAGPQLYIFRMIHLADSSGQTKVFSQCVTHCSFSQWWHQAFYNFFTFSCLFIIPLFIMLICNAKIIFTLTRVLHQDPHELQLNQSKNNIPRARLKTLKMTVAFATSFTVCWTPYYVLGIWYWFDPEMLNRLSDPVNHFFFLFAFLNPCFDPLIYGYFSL

C=CCCCCCCCCC(=O)OCC
inactive: Potency [1] | Potency [2] | Potency [3] | outcome [4] | outcome [5] | Potency [6] | Potency [7] | Potency [8] | Potency [9] | Potency [10] | Potency [11] | Potency [12] | Potency [13] | Potency [14] | Potency [15] | Potency [16] | Potency [17] | Potency [18]

COc1cc(C)ccc1C(C)C
inactive: Potency [1] | Potency [2] | Potency [3] | outcome [4] | outcome [5] | Potency [6] | Potency [7] | Potency [8] | Potency [9] | Potency [10] | Potency [11] | Potency [12] | Potency [13] | Potency [15] | Potency [16] | Potency [17] | Potency [19] | Potency [18]

C1=CCCC1
inactive: Potency [1] | Potency [2] | Potency [3] | outcome [4] | outcome [5] | Potency [6] | Potency [7] | Potency [8] | Potency [9] | Potency [10] | Potency [11] | Potency [12] | Potency [13] | Potency [14] | Potency [15] | Potency [16] | Potency [17] | Potency [19] | Potency [18]

O=C1CC2(CCCC2)CC(=O)N1
inactive: Potency [1] | Potency [2] | Potency [3] | outcome [4] | outcome [5] | Potency [6] | Potency [7] | Potency [8] | Potency [9] | Potency [10] | Potency [11] | Potency [12] | Potency [13] | Potency [14] | Potency [15] | Potency [16] | Potency [17] | Potency [19] | Potency [18]

O=C(OCC1(COC(=O)c2cccnc2)CCCC(COC(=O)c2cccnc2)(COC(=O)c2cccnc2)C1O)c1cccnc1
inactive: Potency [1] | Potency [2] | Potency [3] | outcome [4] | outcome [5] | Potency [6] | Potency [7] | Potency [8] | Potency [9] | Potency [10] | Potency [11] | Potency [12] | Potency [13] | Potency [17] | Potency [19] | Potency [18]

CCOC(=O)COC(=O)c1ccccc1C(=O)OCC
inactive: Potency [1] | Potency [2] | Potency [3] | outcome [4] | outcome [5] | Potency [6] | Potency [7] | Potency [8] | Potency [9] | Potency [10] | Potency [11] | Potency [12] | Potency [14] | Potency [17] | Potency [19] | Potency [18]

O=S(O)(O)=S
inactive: activity change, negative = cytotoxicity [1] -0.897% [at 8.39 µM] | activity, positive = activation [2] -3.55% [at 8.39 µM] | activity change [3] 4.24% [at 5.22 µM, stronger effect = higher value] | activation [4] -0.115% [at 6.97 µM] | activation [5] 0.868% [at 5.23 µM] | activation [6] 0.289% [at 5.99 µM] | activation [7] -2.47% [at 5.99 µM] | activity change, negative = cytotoxicity [8] -5.1% [at 5.99 µM] | activity change, negative = cytotoxicity [9] -0.464% [at 5.99 µM] | activation [10] -3.63% [at 5.99 µM] | activity, negative = inhibition [11] 5.27% [at 5.62 µM] | activation [12] 7.09% [at 7.02 µM] | activity, negative = inhibition [13] 0.0869% [at 5.58 µM] | activation [14] -0.0505% [at 6.97 µM] | activation [15] -0.269% [at 8.39 µM] | activity change, negative = inhibition [16] -0.372% [at 8.39 µM] | activity change, negative = inhibition [17] 6.54% [at 8.39 µM] | activation [19] -2.24% [at 8.39 µM] | activity change, negative = inhibition [18] -2.62% [at 8.38 µM]
